For assay [1], the target named is Thyrotropin receptor (Homo sapiens) (UniProt P16473). In words: qHTS assay to identify small molecule agonists of the thyroid stimulating hormone receptor (TSHR) signaling pathway (AID 1224843; calls by dose curve; further: nearly all actives have a fitted effect of over 45% in size). In short, it runs like this: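 HEK293/TSHR, 800 cells/well; cpd 30 min RT; add cAMP-d2 + anti-cAMP-cryptate, 1 h RT; fluorescence read on plate reader. 15-pt titration, n=3.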
(Quantitative high-throughput screening tests each substance at several concentrations.)

Assay [2] in a line: qHTS assay to identify small molecule agonists of the hypoxia (HIF-1) signaling pathway - cell viability counter screen (AID 1224844; calls by dose curve; further: nearly all actives have a fitted effect of over 50% in size). A digest of the protocol: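 Viability counter screen: HRE-bla ME-180 cells plated 5 hrs before compound addition, treated 17 hrs at 37C and 5% CO2, then CellTiter-Glo added after the FRET reporter read; luminescence after 30 min.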
Assay [3] is described as follows: qHTS assay to identify small molecule agonists of H2AX (AID 1224845; active means well fitted activation curve with a large enough effect in the signal ratio in the repeat runs, not every such curve was filed as active; the % refers to the signal ratio). In short, it runs like this: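 Wild-type CHO-K1 cells, plated overnight, exposed 3hr at 37C to 15 concentrations (0.76% DMSO final). Lysed, then HTRF anti-pH2AX (S139) cryptate and anti-H2AX-d2 antibodies, 24 hr room temperature; 665/620 nm emission read.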
Assay [4] in a line: qHTS assay to identify small molecule agonists of the hypoxia (HIF-1) signaling pathway (AID 1224846; active means well fitted activation curve with a large enough effect in the signal ratio in the repeat runs, not every such curve was filed as active; the % refers to the signal ratio). A digest of the protocol: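 Agonist mode reporter screen. ME-180 cells stably expressing bla under HRE control received test compounds in DMSO for 17 hrs (37C, 5% CO2), and beta-lactamase activity was then detected with the CCF4-AM FRET substrate.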
Assay [5] is described as follows: qHTS assay to identify small molecule agonists of H2AX - cell viability counter screen (AID 1224847; calls by dose curve; further: top concentration of the series differs between compounds; nearly all actives have a fitted effect of over 30% in size). A digest of the protocol:
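We seed wild-type CHO-K1 cells overnight, treat them for 3 hr at 37C with compounds in 15-concentration series, and quantify remaining viability by CellTiter-Glo luminescence.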

Assay [6] is described as follows: qHTS RealTime-Glo MT Cell Viability Assay in HepG2 cells - 24 hour (AID 1224867). Further: nearly all actives have a fitted effect of over 50% in size. A digest of the protocol: (§1)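 Compound treatment began 5 h after plating HepG2 cells (600/well) with NanoLuc luciferase and prosubstrate. Plates stayed at 37 C for 40 h; luminescence was captured at six time points, 0 h through 40 h.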
Assay [7] is described as follows: qHTS RealTime-Glo MT Cell Viability Assay in HEK293 cells - 32 hour (AID 1224868). Further: top concentration of the series differs between compounds; nearly all actives have a fitted effect of over 50% in size. In short, it runs like this:
(§2)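 Quantitative high-throughput screen of the Tox21 10K library in HEK293: cells and RealTime-Glo reagents plated together, compound added at 5 h, luminescence monitored through 40 h at 37 C.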

Assay [8] can be described thus: A CellTox Green Cytotoxicity Assay to monitor cytotoxicity in HEK293 cells - 0 hour (AID 1224869). Further: nearly all actives have a fitted effect of over 50% in size. Further: potency means the concentration at half of the fitted maximal effect. A digest of the protocol:
(§3)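 Dead-cell fluorescence measured kinetically: asymmetric cyanine dye, HEK293, 600 cells/well, 5 h settle, 23 nL cpd/DMSO, 37 C, reads 0–40 h every 8 h.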

Assay [9] in a line: qHTS RealTime-Glo MT Cell Viability Assay in HepG2 cells - 40 hour (AID 1224870). Further: nearly all actives have a fitted effect of over 50% in size. A digest of the protocol: (§4)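 HepG2 cells (600/well) mixed with RealTime-Glo MT reagent, settled 5 h at 37 C/5% CO2 before compound addition. Nonlytic NanoLuc luminescence from viable-cell prosubstrate reduction read repeatedly during 40 h treatment at 37 C.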
The nature of assay [10]: qHTS RealTime-Glo MT Cell Viability Assay in HEK293 cells - 16 hour (AID 1224872). A digest of the protocol: as §2
Assay [11] in a line: qHTS RealTime-Glo MT Cell Viability Assay in HepG2 cells - 8 hour (AID 1224873). Further: nearly all actives have a fitted effect of over 55% in size. In short, it runs like this:
as §4

The nature of assay [12]: qHTS RealTime-Glo MT Cell Viability Assay in HEK293 cells - 40 hour (AID 1224874). Further: nearly all actives have a fitted effect of over 50% in size. Conditions: RealTime-Glo luminescence; max response: hits give low values. In short, it runs like this:
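600 HEK293 cells per well, dispensed already mixed with RealTime-Glo MT reagents. Compound dosing came 5 h later. The same wells were read for luminescence at 0, 8, 16, 24, 32 and 40 h of exposure at 37 C.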

Assay [13] is described as follows: A CellTox Green Cytotoxicity Assay to monitor cytotoxicity in HEK293 cells - 24 hour (AID 1224875). Further: nearly all actives have a fitted effect of over 45% in size. Further: potency means the concentration at half of the fitted maximal effect. A digest of the protocol:
as §3

The nature of assay [14]: A CellTox Green Cytotoxicity Assay to monitor cytotoxicity in HepG2 cells - 16 hour (AID 1224876). Further: nearly all actives have a fitted effect of over 45% in size. Further: potency means the concentration at half of the fitted maximal effect. A digest of the protocol: (§5)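 First, HepG2 cells (600/well) mixed with reagent were plated; second, after 5 h at 37 C they received compounds via pintool; third, fluorescence was measured at 0 h through 40 h at 8 h intervals.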
Assay [15] is described as follows: qHTS RealTime-Glo MT Cell Viability Assay in HepG2 cells - 32 hour (AID 1224877). Further: nearly all actives have a fitted effect of over 55% in size. A digest of the protocol: as §1
A short description of assay [16]: A CellTox Green Cytotoxicity Assay to monitor cytotoxicity in HepG2 cells - 24 hour (AID 1224878). Further: nearly all actives have a fitted effect of over 45% in size. Further: potency means the concentration at half of the fitted maximal effect. In short, it runs like this:
as §5

Assay [17] can be described thus: A CellTox Green Cytotoxicity Assay to monitor cytotoxicity in HepG2 cells - 40 hour (AID 1224879). Further: nearly all actives have a fitted effect of over 40% in size. Further: potency means the concentration at half of the fitted maximal effect. In short, it runs like this: as §5
A short description of assay [18]: A CellTox Green Cytotoxicity Assay to monitor cytotoxicity in HEK293 cells - 40 hour (AID 1224871). Further: nearly all actives have a fitted effect of over 45% in size. In short, it runs like this:
as §3

The nature of assay [19]: qHTS assay to identify small molecule antagonists of the estrogen related receptor (ERR) signaling pathway from Tox21 library (AID 1224848). Further: nearly all actives have a fitted effect of over 50% in size. In short, it runs like this:
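Compounds dissolved in DMSO are pin-transferred onto ERR reporter cells (2,000 per well) that have settled for 6 h at 37 C. Plates then incubate 18 h at 37 C before ONE-Glo luciferase reagent and a luminescence read 30 min later.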

A short description of assay [20]: qHTS assay to identify small molecule agonists of the estrogen related receptor (ERR) signaling pathway from Tox21 library (AID 1224849; calls by dose curve; further: nearly all actives have a fitted effect of over 15% in size). The settings on record: ERR reporter cell line, ONE-Glo luciferase, 18 h; at 92.4 µM (top of the series) unless noted. A digest of the protocol:
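Quantitative HTS in agonist format: NTP ERR cell line, compounds transferred in DMSO after 6 h plating, 18 h incubation at 37 C, ONE-Glo luminescence endpoint.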

Values without a mark were called inactive. Records with an inconclusive call do not appear. The source made the active and inactive calls. Unless noted, the call rests on the fitted dose curve; in most records, active means well fitted curve in the direction sought with a large enough effect in the repeat runs; inconclusive means weak or mixed curves; inactive means no such curve, though single readings can be large; an effect the other way counts as inactive or inconclusive.
On the % scale 0 is the no-effect control and ±100 the full control effect.

Chain of Thyrotropin receptor (Homo sapiens) (P16473 whole entry, looked up): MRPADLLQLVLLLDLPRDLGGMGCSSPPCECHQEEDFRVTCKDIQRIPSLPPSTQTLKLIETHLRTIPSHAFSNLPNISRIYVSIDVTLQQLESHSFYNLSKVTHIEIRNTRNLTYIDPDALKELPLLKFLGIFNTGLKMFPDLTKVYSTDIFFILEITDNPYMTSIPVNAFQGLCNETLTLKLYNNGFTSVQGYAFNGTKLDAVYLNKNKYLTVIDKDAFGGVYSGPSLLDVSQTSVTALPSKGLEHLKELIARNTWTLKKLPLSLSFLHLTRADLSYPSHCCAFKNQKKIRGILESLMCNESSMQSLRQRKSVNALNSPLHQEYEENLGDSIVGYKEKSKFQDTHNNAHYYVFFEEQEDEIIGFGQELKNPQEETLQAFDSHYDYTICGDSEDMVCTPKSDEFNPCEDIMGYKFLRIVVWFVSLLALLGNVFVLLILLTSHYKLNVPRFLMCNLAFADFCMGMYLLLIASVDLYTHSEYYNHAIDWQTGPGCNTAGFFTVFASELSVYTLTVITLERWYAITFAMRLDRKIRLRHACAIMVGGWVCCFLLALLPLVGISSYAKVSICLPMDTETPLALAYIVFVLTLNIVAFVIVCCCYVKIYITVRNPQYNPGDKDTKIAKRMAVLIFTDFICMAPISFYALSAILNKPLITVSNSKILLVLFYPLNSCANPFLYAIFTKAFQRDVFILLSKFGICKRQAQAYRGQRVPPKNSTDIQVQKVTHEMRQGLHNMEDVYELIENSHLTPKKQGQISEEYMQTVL

Consider `O=C(c1ccccc1)C1CCC1`, for which the Potency result in [1], in [2], in assay [3], in assay [5], in [6] and in assay [7] was “inactive” in each case. In addition, the Potency entry in assay [9], in [10], in [11] and in [15] was “inactive” each time. Besides, the call in assay [4] was inactive. Further, the Potency in assay [8] was 38.9 µM (active); in assay [13], 24.5 µM (active); in assay [14], 38.9 µM (active); in assay [16], 38.9 µM (active); in [17] it was 27.5 µM (active). Moreover, the max response in [12] was 13.2%.
As for `FC(F)(F)C(F)(F)C(F)(F)C(F)(F)CCI`, the Potency result in assay [1], in assay [2], in assay [3], in assay [5], in assay [6] and in assay [7] was “inactive” throughout. Besides, the Potency result in assay [8], in assay [18], in [10], in assay [11], in [13] and in assay [14] was “inactive” in each case. Also, the Potency entry in assay [15], in assay [16] and in [17] was “inactive” each time. In addition, the molecule was called inactive in assay [4]. Also, the max response in assay [12] was -4.67%.
Consider `C=CC(=O)NC(C)C`, for which the Potency entry in assay [1], in [2], in [3], in assay [5], in [19] and in [6] was “inactive” in each case. For the same molecule, the Potency result in assay [8], in assay [9], in assay [18], in assay [10], in [11] and in assay [13] was “inactive” in each case. Besides, the Potency entry in [15], in [16] and in [17] was “inactive” each time. Besides, the molecule was called inactive in assay [4]. For the same molecule, the activity change, positive = activation in [20] is 4.77%. In assay [12], the max response was 9.7%.
Consider `CS(=O)(=O)c1ccc([C@@H](C[C@H]2CCC(=O)C2)C(=O)Nc2cnccn2)cc1Cl`, for which the Potency entry in [1], in assay [2], in assay [3], in [5], in [6] and in [8] was “inactive” throughout. Further, the Potency result in assay [9], in [18], in assay [10], in assay [11], in assay [13] and in [14] was “inactive” in each case. Besides, the Potency entry in assay [15], in assay [16] and in [17] was “inactive” in each case. In [4], the call was inactive. For the same molecule, the max response in assay [12] is 0.0186%.
Consider `CC1=CC[C@@]23C[C@@H]1C(C)(C)[C@@H]2CC[C@H]3C`, for which the Potency result in assay [1], in assay [2], in assay [3], in assay [5], in assay [6] and in [7] was “inactive” each time. In addition, the Potency entry in [8], in [9], in assay [10], in assay [11], in assay [13] and in assay [14] was “inactive” in each case. The Potency entry in [15] was “inactive”. Further, the molecule was classed as inactive in assay [4]. Moreover, the max response in [12] was 1.49%.
As for `Cc1ccc(Nc2c(F)cccc2Cl)c(CC(=O)O)c1`, the Potency result in [1], in assay [2], in assay [3], in [5], in [19] and in assay [6] was “inactive” in each case. The Potency result in assay [7], in assay [8], in assay [9], in assay [18], in [10] and in assay [11] was “inactive” in each case. Further, the Potency entry in assay [13], in [15], in assay [16] and in assay [17] was “inactive” throughout. Also, the molecule was classed as inactive in assay [4]. The activity change, positive = activation in assay [20] was -14.1% [at 42.5 µM]. Besides, the max response in [12] was 5.05%.
For the molecule `CCOC(=O)N1CCC(Nc2ccc(Cl)cc2N)CC1`, the Potency result in [1], in assay [2], in assay [3], in assay [5], in assay [6] and in [7] was “inactive” each time. The Potency entry in assay [8], in assay [9], in assay [18], in [10], in assay [11] and in assay [13] was “inactive” in each case. For the same molecule, the Potency entry in assay [14], in assay [15], in assay [16] and in assay [17] was “inactive” in each case. For the same molecule, the call in [4] was inactive. In addition, in assay [12], the max response is -19%.

These data come from PubChem BioAssay (Tox21).
